The values that follow come from PubChem BioAssay (NCATS).

Records with an inconclusive call do not appear. Entries that show only a call come without a potency. Activity calls are given as the source filed them. Unless noted, calls come from the whole dose curve; as a rule, active = well fitted curve in the direction sought with a large enough effect; inconclusive = small, poorly fitted or top-dose-only effect, or another doubt; inactive = no such curve, though single readings can be large; an effect the other way counts as inactive or inconclusive.

Experiment [1] concerns the target Peptidyl-prolyl cis-trans isomerase NIMA-interacting 1 (Homo sapiens) (UniProt Q13526). As to the kind of experiment: qHTS Validation Assay to Find Inhibitors of Pin1 (AID 504536; active = well fitted inhibition curve with a large enough effect in the polarisation, with a control signal flat, not every such curve was filed as active; the % refers to the polarisation). The essentials:
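Fluorescence polarization competition: compounds (titration) displace HiFluor-488-labeled Pin1-1b peptide from Pin1 (0.3 uM final) in pH 7.5 HEPES buffer with DTT, 10 min at room temperature; %Activity normalized to no-enzyme wells, curves fitted.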
(qHTS replaces the single test concentration by a dilution series.)

Experiment [2] has as its target phosphoglycerate mutase (Leishmania major) (UniProt Q4Q090). Nature of the experiment: qHTS Validation Assay to Find Inhibitors of Phosphoglycerate Mutase (AID 504548). Note: series mostly up to about 58 µM. The settings on record: Potency: inhibition qHTS. In a few lines: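 Lm PGAM 1.25nM final; 100 mM TEA pH 7.6, 5 mM MgCl2, 0.01% Tween-20; 45 min RT; Kinase-GloPlus, 10 min; end-point luminescence. Enzyme-free wells as negative controls.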

Experiment [3] can be described thus: Inducers of the Endoplasmic Reticulum Stress Response (ERSR) in human glioma: Validation (AID 504836). In a few lines:
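Stably transfected U87-MG glioma cells carrying a GRP78-based luciferase sensor; 16 h compound incubation. Luminescence end-point read 10 min after Bright-Glo addition at room temperature.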

The target of experiment [4] is Ubiquitin carboxyl-terminal hydrolase 1 (Homo sapiens) (UniProt O94782). As to the kind of experiment: Inhibitors of USP1/UAF1: Pilot qHTS (AID 504865).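 Note: rhodamine fluorescence freed from ubiquitin-rhodamine substrate followed over time; top concentration of the series differs between compounds; nearly all actives have a fitted effect of over 35% in size.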 In a few lines:
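Deubiquitinase activity followed as kinetic rhodamine fluorescence release from 150 nM Ub-Rho. 1 nM USP1/UAF1 with compound, after 15 min room-temperature preincubation, in HEPES pH 7.8 buffer containing TCEP, EDTA, BSA and Tween-20.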

The nature of experiment [5]: qHTS for Inhibitors of ATXN expression: Validation of Cytotoxic Assay (AID 588349). The essentials:
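Toxicity of test compounds toward HEK293 cells is scored from cellular ATP content measured by CellTiter Glo. Cells receive titrated doses and incubate 72 hr at 37 degrees C beforehand.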

The nature of experiment [6]: qHTS for Inhibitors of ATXN expression: Validation (AID 588378). Note: series mostly up to about 57 µM; nearly all actives have a fitted effect of over 75% in size. The essentials: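 Luciferase luminescence (Bright-Glo) from an ATXN2-FFLuc HEK293 line after 24 h compound exposure at 37 °C, preceded by a CellTiter-Fluor fluorescence viability read. Serial dilutions of a reference ATXN2 inhibitor and a luciferase inhibitor served as controls.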
In experiment [7] the target is DNA dC->dU-editing enzyme APOBEC-3G (Homo sapiens) (UniProt Q9HC16). Nature of the experiment: qHTS for inhibitors of Vif-A3G interactions: Validation (AID 588379). The essentials:
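Yellow fluorescence (Ex 488, Em 500-530) of Vif-coexpressing HeLa A3G-eYFP cells, scanned by Acumen cytometer, reports blocked A3G degradation. Cells plated at 700/well overnight at 37 deg C before compound addition, then a further overnight compound incubation at 37 deg C.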

Experiment [8] has as its target Phosphoglycerate kinase, glycosomal (Trypanosoma brucei brucei) (UniProt P07378). Nature of the experiment: qHTS Validation Assay to Find Inhibitors of Phosphoglycerate Kinase (AID 504547). In a few lines: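 Compounds are pinned into the substrate/PGK mixture, and GAPDH (100nM final) is added to start the reaction by producing 1,3-BPG. After 60 minutes at room temperature, Kinase-Glo Plus is added and luminescence is measured 10 minutes later.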

Peptidyl-prolyl cis-trans isomerase NIMA-interacting 1 (Homo sapiens), sequence (Q13526 whole entry, looked up): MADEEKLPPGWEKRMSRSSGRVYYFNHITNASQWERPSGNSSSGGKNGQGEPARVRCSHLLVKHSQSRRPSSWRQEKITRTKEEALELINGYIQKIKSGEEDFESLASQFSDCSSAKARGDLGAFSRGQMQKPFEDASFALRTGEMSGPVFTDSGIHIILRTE
Ubiquitin carboxyl-terminal hydrolase 1 (Homo sapiens), sequence (O94782 whole entry, looked up): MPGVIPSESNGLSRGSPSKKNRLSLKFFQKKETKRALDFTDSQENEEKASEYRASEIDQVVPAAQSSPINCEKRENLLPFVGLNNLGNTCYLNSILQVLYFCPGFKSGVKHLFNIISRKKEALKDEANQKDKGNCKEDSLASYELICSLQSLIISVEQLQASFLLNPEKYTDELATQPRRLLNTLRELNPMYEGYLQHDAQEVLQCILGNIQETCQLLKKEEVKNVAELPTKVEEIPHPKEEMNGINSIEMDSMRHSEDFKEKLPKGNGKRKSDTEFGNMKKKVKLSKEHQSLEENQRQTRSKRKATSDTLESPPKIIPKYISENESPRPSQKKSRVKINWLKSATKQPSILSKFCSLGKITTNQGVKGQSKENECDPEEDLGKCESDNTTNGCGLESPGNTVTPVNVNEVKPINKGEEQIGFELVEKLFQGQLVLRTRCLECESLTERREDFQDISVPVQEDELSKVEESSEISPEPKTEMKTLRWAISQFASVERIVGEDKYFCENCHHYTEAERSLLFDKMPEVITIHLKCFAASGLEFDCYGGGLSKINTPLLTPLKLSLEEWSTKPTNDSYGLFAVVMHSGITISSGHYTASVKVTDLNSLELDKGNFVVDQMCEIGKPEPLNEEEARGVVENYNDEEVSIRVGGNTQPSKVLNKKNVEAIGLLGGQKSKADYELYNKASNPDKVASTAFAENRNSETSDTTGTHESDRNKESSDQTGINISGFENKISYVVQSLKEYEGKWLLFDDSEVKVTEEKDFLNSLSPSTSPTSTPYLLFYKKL
phosphoglycerate mutase (Leishmania major), sequence (Q4Q090 1-553): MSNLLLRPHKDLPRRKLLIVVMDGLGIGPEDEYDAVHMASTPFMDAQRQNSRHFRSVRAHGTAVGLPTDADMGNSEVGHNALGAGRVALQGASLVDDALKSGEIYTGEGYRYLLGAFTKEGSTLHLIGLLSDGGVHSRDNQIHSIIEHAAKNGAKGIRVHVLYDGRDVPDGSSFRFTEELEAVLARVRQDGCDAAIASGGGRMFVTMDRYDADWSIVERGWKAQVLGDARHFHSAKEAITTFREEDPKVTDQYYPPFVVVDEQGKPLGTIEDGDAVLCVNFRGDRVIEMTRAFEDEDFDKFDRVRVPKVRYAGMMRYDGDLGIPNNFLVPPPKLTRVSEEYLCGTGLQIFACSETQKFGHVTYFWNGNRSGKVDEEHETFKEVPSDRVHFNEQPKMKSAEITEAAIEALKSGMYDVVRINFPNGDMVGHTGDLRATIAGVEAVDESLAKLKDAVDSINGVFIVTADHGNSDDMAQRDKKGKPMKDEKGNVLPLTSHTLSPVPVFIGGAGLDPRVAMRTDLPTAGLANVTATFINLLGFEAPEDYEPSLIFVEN
Phosphoglycerate kinase, glycosomal (Trypanosoma brucei brucei), sequence (P07378 whole entry, looked up): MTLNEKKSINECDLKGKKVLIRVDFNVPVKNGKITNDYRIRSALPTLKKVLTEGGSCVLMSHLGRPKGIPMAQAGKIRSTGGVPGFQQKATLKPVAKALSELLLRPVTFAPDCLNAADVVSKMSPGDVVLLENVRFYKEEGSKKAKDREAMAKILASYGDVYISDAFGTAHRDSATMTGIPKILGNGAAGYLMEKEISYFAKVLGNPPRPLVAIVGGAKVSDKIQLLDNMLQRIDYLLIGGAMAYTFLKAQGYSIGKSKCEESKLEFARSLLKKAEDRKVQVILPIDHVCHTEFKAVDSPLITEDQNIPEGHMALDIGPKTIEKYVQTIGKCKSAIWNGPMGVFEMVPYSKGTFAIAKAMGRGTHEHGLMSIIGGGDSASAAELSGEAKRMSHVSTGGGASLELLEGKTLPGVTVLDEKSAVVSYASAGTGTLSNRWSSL
DNA dC->dU-editing enzyme APOBEC-3G (Homo sapiens), sequence (Q9HC16 whole entry, looked up): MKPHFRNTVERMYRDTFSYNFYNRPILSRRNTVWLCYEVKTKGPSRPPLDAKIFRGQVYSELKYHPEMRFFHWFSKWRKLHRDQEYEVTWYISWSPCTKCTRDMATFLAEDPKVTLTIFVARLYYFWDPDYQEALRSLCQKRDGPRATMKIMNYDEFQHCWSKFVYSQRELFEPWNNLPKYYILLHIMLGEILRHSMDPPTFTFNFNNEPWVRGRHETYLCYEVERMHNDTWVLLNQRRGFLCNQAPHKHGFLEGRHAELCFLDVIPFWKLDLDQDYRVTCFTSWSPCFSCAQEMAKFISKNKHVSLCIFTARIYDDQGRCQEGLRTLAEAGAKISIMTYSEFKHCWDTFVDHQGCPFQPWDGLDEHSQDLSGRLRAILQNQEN

As to `Cc1cc([C@@H]2CCCN2C)on1`, the Potency entry in experiment [1], in experiment [2], in experiment [4], in experiment [5] and in experiment [6] was “inactive” each time. Besides, the compound was classed as inactive in experiment [3].

For the compound `CCCN1CCc2cc(O)cc3c2[C@H]1Cc1ccc(O)c(O)c1-3`, the Potency result in experiment [1] and in experiment [4] was “inactive” each time. The compound was called inactive in experiment [3].

As to `CC(C)[C@@]1(NC(=O)[C@@H]2C[C@@H]3c4cccc5[nH]cc(c45)C[C@H]3N(C)C2)O[C@@]2(O)[C@@H]3CCCN3C(=O)[C@H](Cc3ccccc3)N2C1=O`, the Potency entry in experiment [1], in experiment [2], in experiment [4] and in experiment [5] was “inactive” each time. Also, in experiment [7], the compound was called inactive.

Turning to `C=CCN1CCc2cccc3c2[C@H]1Cc1ccc(O)c(O)c1-3`, the Potency entry in experiment [1] and in experiment [4] was “inactive” each time.

As for `O[C@H]1[C@H]2[C@H](O)CCCN2C[C@H]1O`, the Potency entry in experiment [4] was “inactive”.

Regarding `C[C@H](N)Cc1cccc(C(F)(F)F)c1`, the Potency entry in experiment [1], in experiment [8], in experiment [2], in experiment [4], in experiment [5] and in experiment [6] was “inactive” throughout.

On to `O=S(=O)(O)c1cc(O)ccc1O`, for which the Potency entry in experiment [4] was “inactive”.

`CCCN1CCC[C@@H](c2cccc(O)c2)C1`: the Potency entry in experiment [1], in experiment [8], in experiment [2], in experiment [4], in experiment [5] and in experiment [6] was “inactive” throughout. Besides, the compound was classed as inactive in experiment [3].

With `Clc1ccc(Cl)cc1`, the Potency result in experiment [4] is “inactive”.

As to `F/C(COc1ccc2c(c1)[nH]c1ccccc12)=C1/CN2CCC1CC2`, in experiment [4], the Potency result is “inactive”.

As for `CCC1(c2ccccc2)C(=O)NC(=O)NC1=O`, the Potency result in experiment [4] was “inactive”.

For `CC(=O)OO`, the Potency result in experiment [4] was “inactive”.

As to `CC(Cc1ccccc1)NC=O` (stereo not given), the Potency result in experiment [4] was “inactive”.

As for `CCCC(C)(COC(N)=O)COC(=O)NC1CC1` (stereo not given), in experiment [4], the Potency result was “inactive”.

As to `CCCCNCC(O)c1ccc(O)cc1` (stereo not given), the Potency entry in experiment [4] is “inactive”.

For `CCC(=O)O[C@@](Cc1ccccc1)(c1ccccc1)[C@@H](C)CN(C)C`, the Potency result in experiment [4] was “inactive”.

Consider `C[C@]12CCC(=O)C[C@@H]1CC[C@@H]1[C@@H]2CC[C@]2(C)[C@@H](O)CC[C@@H]12`, for which the Potency result in experiment [4] is “inactive”.

In the case of `C=CCN1CC[C@]23c4c5ccc(O)c4O[C@H]2[C@@H](O)C=C[C@H]3[C@H]1C5`, the Potency entry in experiment [4] was “inactive”.

As for `CN1CCCC(=C(c2cccs2)c2cccs2)C1`, in experiment [4], the Potency entry was “inactive”.

As to `O=C(CS(=O)C(c1ccccc1)c1ccccc1)NO` (stereo not given), the Potency result in experiment [4] was “inactive”.

In the case of `CCC(C)(S(=O)(=O)CC)S(=O)(=O)CC`, the Potency entry in experiment [4] was “inactive”.

With `c1csc(C2(N3CCCCC3)CCCCC2)c1`, the Potency result in experiment [4] is “inactive”.
